Assay outcomes from PubChem BioAssay.
CYP2C19 inhib – blocks human cytochrome P450 2C19. P33261. CYP2C19 Supersomes, luciferin-H EGE luminescence, 30 min. inhibition, % at 5 µM. 96,000 tested, 21% active. AID 778;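 active = CYP2C19 inhibition above a set limit at 5 µM in the primary screen, cut at about 50% in these data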;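 note: plate controls were negative control wells for no effect and 2.5 mM tranylcypromine positive control for full effect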
CYP2C19 activ – activators of human cytochrome P450 2C19 | activation factor at 5 µM | recombinant CYP2C19, luciferin-H EGE luminescence; active compounds read high; 0 = fully inhibited enzyme, 1 = untreated enzyme | P33261 | 96,000 tested, under 10 active;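 active = activation factor of at least 2 at 5 µM in the primary screen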;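 note: 0 = wells with 2.5 mM tranylcypromine and 1 = vehicle-only wells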
CYP2C9 inh – human CYP2C9 inhibition. CYP2C9 Supersomes, luciferin-H conversion, luminescence. inhibition, % at 5 µM. P11712. AID 777. 96,000 tested, 20% active;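 active = blocking of liver enzyme CYP2C9 beyond about 50% at 5 µM, limit read from the data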
Target sequence (P11712 whole entry, looked up): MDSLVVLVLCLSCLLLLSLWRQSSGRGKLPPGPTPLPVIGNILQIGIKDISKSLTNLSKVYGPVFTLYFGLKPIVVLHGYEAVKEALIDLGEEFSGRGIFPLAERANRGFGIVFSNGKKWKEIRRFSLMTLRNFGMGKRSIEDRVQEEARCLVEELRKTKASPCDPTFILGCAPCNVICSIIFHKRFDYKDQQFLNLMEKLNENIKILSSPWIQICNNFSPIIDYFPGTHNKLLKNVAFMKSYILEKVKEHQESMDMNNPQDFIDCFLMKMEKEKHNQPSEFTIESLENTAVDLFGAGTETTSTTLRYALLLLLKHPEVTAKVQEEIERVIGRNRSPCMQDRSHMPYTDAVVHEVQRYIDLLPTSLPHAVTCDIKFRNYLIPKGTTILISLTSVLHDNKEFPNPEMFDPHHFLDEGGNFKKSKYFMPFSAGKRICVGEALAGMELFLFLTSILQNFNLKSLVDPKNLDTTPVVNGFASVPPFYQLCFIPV
CYP2C9 activ – increases human cytochrome P450 2C9 activity; P11712; 96,000 tested, 1.4% active; recombinant CYP2C9, luciferin-H conversion, luminescence; active compounds read high; factor 1 = untreated enzyme, 0 = blocked; activation factor at 5 µM;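 active = activation factor of 2 or more for CYP2C9 at a 5 µM dose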;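 note: 0 = sulfaphenazole-blocked wells and 1 = vehicle-only wells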
Active calls of the source: *. The list is not random: actives were taken first. Their share in the collection is about 31%.

SMILES	CYP2C19 inhib	CYP2C19 activ	CYP2C9 inh	CYP2C9 activ
Cc1ccc(OCC(=O)N2CCN(c3ccc([N+](=O)[O-])c(N4CCOCC4)c3)CC2)cc1	34	0.7	57*	0.4
CCc1nnc(NC(=O)Cn2nc(-c3ccccc3OC)ccc2=O)s1	-16	1.2	63*	0.4
O=C(Nc1ncc(C(F)(F)F)cc1Cl)C1COc2ccccc2O1 (stereo not drawn)	80*	0.2	21	0.8
COc1cnc(-c2ccccn2)nc1Sc1cccc(Cl)c1	13	0.9	30	0.7
COC(=O)c1c(NC(=O)C2CC=CCC2C(=O)O)sc(C(N)=O)c1C (stereo not drawn)	2	1	29	0.7
Cc1cc(C)nc(N2CCC(C(=O)N3CCN(c4cc(Cl)ccc4C)CC3)CC2)n1	50	0.5	51*	0.5
Cc1ccc(-c2nc(C3CCCN(S(=O)(=O)c4ccc(C)cc4)C3)no2)cc1 (stereo not drawn)	58*	0.4	57*	0.4
Cc1ccc(S(=O)(=O)N2CCN(c3ccc4nnc(-c5ccccc5)n4n3)CC2)cc1	95*	0.1	99*	0
Cc1ccc(C)c(S(=O)(=O)Nc2ccccc2C(=O)Nc2ccccc2N2CCOCC2)c1	94*	0.1	97*	0
CCn1c(SCC(=O)N2CCc3ccccc3C2)nc2c1c(=O)n(C)c(=O)n2C	10	0.9	-13	1.1
Cc1cc(S(=O)(=O)Nc2nc(CN3CCOCC3)nc3sc4c(c23)CCCC4)ccc1F	60*	0.4	88*	0.1
O=C(c1cc2ccccc2oc1=O)N1CCN(C(=O)C2CCCO2)CC1 (stereo not drawn)	19	0.8	-22	1.2
CCS(=O)(=O)N1CCCC(C(=O)NCCc2ccc(OC)c(OC)c2)C1 (stereo not drawn)	-12	1.1	2	1
CCOc1cc(S(=O)(=O)N2CCN(CC)CC2)ccc1Cl	65*	0.4	-134	2.3*
COc1cc(S(=O)(=O)NCCc2ccc3c(c2)OCO3)ccc1-n1cnnn1	96*	0	87*	0.1
Cc1cc(-c2ccccc2)nc(=O)[nH]1	4	1	2	1
COc1ccc(S(=O)(=O)Nc2ccc(Cl)cn2)c(C)c1C	39	0.6	53*	0.5
CCOCCCn1c(-c2ccc(Cl)cc2)n[nH]c1=S	84*	0.2	51*	0.5
Cc1cc(N2CCC(C)CC2)n2ncc(-c3ccccc3)c2n1	37	0.6	70*	0.3
COc1ccc(OC)c(S(=O)(=O)N2CCC(C(=O)NCCc3ccc(OC)c(OC)c3)CC2)c1	61*	0.4	15	0.8
NC(=O)C1CCN(C2CC(=O)N(Cc3cccs3)C2=O)CC1 (stereo not drawn)	-1	1	2	1
O=CNCC(=O)NCCc1ccc(Cl)cc1	2	1	8	0.9
O=C(c1ccc(CS(=O)(=O)c2ccc(Br)cc2)o1)N1CCCC1	26	0.7	31	0.7
Cc1ccc(S(=O)(=O)N/N=C\c2cn(-c3ccccc3)nc2-c2ccccc2)cc1	28	0.7	67*	0.3
COc1ccccc1Nc1nc(-c2sc(NC(=O)c3ccccc3)nc2C)cs1	1	1	32	0.7
SMILES	CYP2C19 inhib	CYP2C19 activ	CYP2C9 inh	CYP2C9 activ
COc1ccccc1N1CCN(C(c2ccccn2)c2nnnn2C2CCCCC2)CC1 (stereo not drawn)	42	0.6	49	0.5
CC(C)Cn1c(-c2ccco2)n[nH]c1=S	16	0.8	-4	1
O=C(NCC1CCCO1)c1ccc(COCC(F)(F)C(F)F)cc1 (stereo not drawn)	48	0.5	13	0.9
CCc1c(C)sc(NC(=O)c2cc(-c3ccc(OC)c(OC)c3)on2)c1C#N	-12	1.1	-4	1
CCN(CCNC(=O)Cn1cc2c(n1)CCCC2)c1ccccc1	72*	0.3	69*	0.3
COc1ccc(S(=O)(=O)N2CCCCCC2)cc1	51*	0.5	-12	1.1
O=C(NCc1cccc(CNC(=O)c2ccco2)c1)c1ccco1	4	1	-6	1.1
Cc1cc(C(=O)Nc2c(C)nn(Cc3c(Cl)cccc3Cl)c2C)no1	12	0.9	-1	1
CCCCn1c(=NC(=O)c2ccc3c(c2)OCO3)c(C#N)cc2c(=O)n3cccc(C)c3nc21	36	0.6	57*	0.4
COC(=O)CN1C2(C#N)CCCCC2CC2CCCCC21C#N (stereo not drawn)	-16	1.2	-20	1.2
COC(=O)c1sccc1NC(=O)CSc1nnnn1-c1ccccc1F	4	1	-114	2.1*
[O-]C1=N/[N+](=C/c2ccccc2Cl)CC1	-19	1.2	-34	1.3
CCNC(=O)CCn1nc(-c2ccc(Cl)cc2)c2ccccc2c1=O	65*	0.3	31	0.7
CCn1cc(CNC(=O)c2cc(-c3ccccc3OC)nc3ccccc23)c(C)n1	9	0.9	32	0.7
CCOc1ccc2ccccc2c1/C=N/n1cncn1	49	0.5	58*	0.4
C=CCOC(=O)CC(NC(=O)c1ccccc1)c1ccccc1 (stereo not drawn)	96*	0	94*	0.1
CC(=O)OC(C(=O)NC1CCCCC1)c1ccc(C)cc1 (stereo not drawn)	1	1	-62	1.6
COc1ccc(S(=O)(=O)NCCCN2CCOCC2)c2ccccc12	97*	0	-86	1.9
CC(C)COP(=O)(c1ccc(N(C)C)cc1)C(O)c1ccncc1 (stereo not drawn)	72*	0.3	58*	0.4
COc1ccc(CNCCNC(=O)c2ccco2)c(OC)c1OC	5	1	-3	1
Cc1cc2ncn(C3CC(=O)N(Cc4ccccc4)C3=O)c2cc1C (stereo not drawn)	8	0.9	24	0.8
COc1ccc(-c2c(C)nn(-c3ccccc3)c2N)cc1	17	0.8	-5	1.1
N#Cc1nc(COc2ccc(Br)cc2)oc1N1CCCCCC1	21	0.8	42	0.6
Cn1c(SCc2c(Cl)cccc2Cl)nnc1-c1cccs1	98*	0	76*	0.2
Clc1ccc(Cl)c(OCCN2CCOCC2)c1	23	0.8	-29	1.3
SMILES	CYP2C19 inhib	CYP2C19 activ	CYP2C9 inh	CYP2C9 activ
COc1ccc(-c2cc(C(=O)O)c(C)o2)cc1OC	24	0.8	1	1
Cc1ccc(C)c(NC(=S)NNC(=O)c2sccc2C)c1	79*	0.2	89*	0.1
COC(=O)c1ccc(CSc2nc3c(c(=O)n2-c2ccc(Br)cc2)SCC3)o1	90*	0.1	92*	0.1
O=C(NCc1ccco1)c1cc(-c2ccccc2)nc2ccccc12	25	0.8	31	0.7
Fc1ccc(CSc2nnc(-c3cnccn3)n2Cc2ccco2)cc1	70*	0.3	77*	0.2
CC1CCC(NC(=O)C2c3ccccc3C(=O)N2CCCN2CCOCC2)CC1 (stereo not drawn)	-5	1.1	8	0.9
COC(=O)C(Cc1ccc(OC(=O)c2ccccc2C)cc1)N1Cc2ccccc2C1=O (stereo not drawn)	8	0.9	26	0.7
